Data: PubChem BioAssay (NCI)
Compounds without any hit were thinned out: in the full panel of roughly 79,000, 15% have a hit. Unmarked numbers belong to inactive results. Cut-off read from the data, not from the text of the source: active = growth inhibition above about 70%; inactive = the rest. Where a SMILES comes first, the peptide text is derived from it. The star is where a group is joined. Cbz = O=C(OCc1ccccc1)*

Test: NCI Yeast Anticancer Drug Screen. Data for the sgs1 mgt1 strain (AID 161);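 note: 0% = growth of cultures given vehicle only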
Details: S. cerevisiae sgs1 mgt1 strain, at 50.0 µM, active compounds read high
Description: Growth inhibition of yeast strains with defined genetic alterations is measured as a screen for potential anti-cancer activity. Selected strains with alterations in DNA damage repair or cell cycle control were exposed to compounds and growth inhibition was measured relative to vehicle treated controls. The strain used in this assay is sgs1 mgt1
For CCc1nc2c([nH]1)c(=O)n(C)c(=O)n2C, the growth inhibition was 11.6%.
COc1ccc(C(=O)/C=C/C(C)=C/C=N/N(C)c2ccccc2)cc1 gave a growth inhibition of -0.5%.
Work on CCOC(=O)CNC(=O)C(Cc1ccccc1)NC(=O)CNC(=O)OCc1ccccc1 (stereo not given) yielded a growth inhibition of 15.5%.
O=C1CCC2c3ccccc3C(=O)C2C1 (stereo not given) showed a growth inhibition of -1.45%.
Compound CC(=O)C(C(C)=O)[N+](=O)[O-].CC(=O)C(C(C)=O)[N+](=O)[O-].[Cu] has a growth inhibition of -6.75%.
In the case of O=C(NC(CSC(=O)OCc1ccccc1)C(=O)Oc1ccc([N+](=O)[O-])cc1)OCc1ccccc1 (stereo not given), the growth inhibition is reported as 3.45%.
Work on O=C(Nc1ccn(C2CCC(CO)O2)c(=O)n1)c1ccccc1 (stereo not given) yielded a growth inhibition of -16.7%.
CC1(C2c3ccccc3CC2OC2CCCCO2)CO1 (stereo not given) gave a growth inhibition of -9.5%.
For NC(=O)c1csc([C@@H](O)Cc2ccccc2)n1, the growth inhibition was 7.5%.
Work on O=[N+]([O-])c1ccc(Nc2ccccc2)c([N+](=O)[O-])c1 yielded a growth inhibition of -1.4%.
Compound Cc1ccc(N2C(=O)CSC2=S)cc1C has a growth inhibition of -30%.
CC(C)(C)[Si](C)(C)OCC1OC(n2cc(I)c(=O)[nH]c2=O)C(O[Si](C)(C)C(C)(C)C)C1O[Si](C)(C)C(C)(C)C (stereo not given) showed a growth inhibition of -18.2%.
With C=CC(=O)NC(C)C(=O)O (stereo not given) the growth inhibition was 0%.
Work on O=C(NNC(=O)c1ccc2ccccc2c1)c1cccc(Br)c1 yielded a growth inhibition of -6.55%.
For CC(C)(CO[C@H]1C[C@H]2CC[C@@]1(C)C2(C)C)[N+](=O)[O-], the growth inhibition was 50%.
In the case of CC(=O)OC12C=CC(=O)N1c1ccccc1C(=O)O2 (stereo not given), the growth inhibition is reported as 25%.
Work on N#C/C(=C1\OC(=O)C(c2ccc(Br)cc2)=C1O)c1ccc(Br)cc1 yielded a growth inhibition of -4%.
With CCc1ccccc1NC(=O)NCC(C)C the growth inhibition was 5.85%.
CC(Nc1ncccn1)Nc1ncccn1 gave a growth inhibition of 7.75%.
CN(C)Cc1cc(C=O)cc(CN(C)C)c1O gave a growth inhibition of -29.2%.
Compound CSc1nc(SC)c2cnn(C3OC(CO)C(O)C3O)c2n1 (stereo not given) has a growth inhibition of 20.9%.
For CCNC(=O)Nc1ccccn1, the growth inhibition was 8.85%.
O=c1c(-c2ccccc2)c(O)on1/C=C1/C=CC=N1 gave a growth inhibition of 3.5%.
With c1ccc(CCc2ccnc3ccccc23)cc1 the growth inhibition was -2.9%.
Work on CSc1nc2c([nH]1)c(=O)n(C)c(=O)n2C yielded a growth inhibition of 8.4%.
Work on CCOc1ccc2nc(NC(=O)C(=O)C3C(=O)C(CC4C(=O)c5ccccc5C4=O)C(=O)CC3(C)C)sc2c1 (stereo not given) yielded a growth inhibition of 14.3%.
CCC(COCC(CC)C(=O)O)C(=O)O (stereo not given) showed a growth inhibition of 18.6%.
Work on C(=N\c1nc2ccccc2s1)/c1cccs1 yielded a growth inhibition of -14.8%.
Compound C=CC(CO)N(CC)CC (stereo not given) has a growth inhibition of 7.25%.
Compound COC(=O)N/N=C(/c1nc2ccc([N+](=O)[O-])cc2[nH]c1=O)C(O)c1ccc(OC)c(OC)c1 (stereo not given) has a growth inhibition of -3.05%.
With c1ccc(CCN=C2c3ccccc3-n3cccc32)nc1 the growth inhibition was -6.75%.
In the case of COC(=O)C(NC(=O)C(C)NC(=O)C1CCCN1C(=O)CNC(=O)C(CO)NC(=O)C(NC(=O)OCc1ccccc1)C(C)O)C(C)O (stereo not given) (Cbz-TSGPAT-OMe; configuration not given here), the growth inhibition is reported as -4.7%.
O=C(O)c1ccc(C2C3C=CC(C3)C2[N+](=O)[O-])cc1 (stereo not given) gave a growth inhibition of -20.2%.
In the case of CN1c2ccccc2C(=O)NC12CCN(Cc1ccccc1)CC2, the growth inhibition is reported as -12.8%.
In the case of O=c1c2ccccc2nc(-c2ccc(Br)cc2)n1NC1OC(CO)C(O)C(O)C1O (stereo not given), the growth inhibition is reported as 5.2%.
O=C1/C(=C/C=C/c2ccccc2)CCC1CNc1ccc(Br)cc1 (stereo not given) gave a growth inhibition of -17.8%.
CCOC(=O)c1cccc(OCC)c1 showed a growth inhibition of -7.65%.
For ClC1CC/C=C\CC/C=C/CCC1Cl (stereo not given), the growth inhibition was 22.1%.
Work on CN(C)CCCNc1ccc2nnn3c4ccc([N+](=O)[O-])cc4c(=O)c1c23 yielded a growth inhibition of 45.8%.
For O=C(NO)C(=O)Nc1ccc(Cl)cc1[N+](=O)[O-], the growth inhibition was 36.5%.
